From PubChem BioAssay (Tox21)
Inconclusive results are not listed. Entries that show only a call come without a potency. The source made the active and inactive calls. Unless noted, the call rests on the fitted dose curve; in most records, active means well fitted curve in the direction sought with a large enough effect in the repeat runs; inconclusive means weak or mixed curves; inactive means no such curve, though single readings can be large; an effect the other way counts as inactive or inconclusive.

How the values were obtained:
[1] = target: Retinoic acid receptor RXR-alpha (Homo sapiens) (UniProt P19793); assay: qHTS assay to identify small molecule agonists of the RXR signaling pathway (AID 1159527; calls by dose curve; further: nearly all actives have a fitted effect of over 35% in size)
Retinoic acid receptor RXR-alpha (Homo sapiens), sequence (P19793 whole entry, looked up): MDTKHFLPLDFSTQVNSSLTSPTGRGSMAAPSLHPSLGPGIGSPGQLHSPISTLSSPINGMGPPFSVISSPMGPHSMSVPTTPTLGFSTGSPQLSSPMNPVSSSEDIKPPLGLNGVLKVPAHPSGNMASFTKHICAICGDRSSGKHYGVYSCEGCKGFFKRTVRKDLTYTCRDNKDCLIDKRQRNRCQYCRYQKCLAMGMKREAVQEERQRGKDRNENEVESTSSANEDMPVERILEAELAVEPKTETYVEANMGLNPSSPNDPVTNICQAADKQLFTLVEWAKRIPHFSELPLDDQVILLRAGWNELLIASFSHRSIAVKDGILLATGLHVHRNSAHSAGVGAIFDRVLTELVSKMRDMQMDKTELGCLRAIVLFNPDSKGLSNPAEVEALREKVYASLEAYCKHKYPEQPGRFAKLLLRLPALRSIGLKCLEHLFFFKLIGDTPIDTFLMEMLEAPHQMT
In short: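 GeneBLAzer RXR-alpha-UAS-bla HEK 293T cells in 2% charcoal-stripped FBS medium were exposed to compounds for 16 hr at 37 C in agonist mode. Beta-lactamase reporter read as 460/530 nm FRET ratio after 2 hr substrate loading.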

[2] = qHTS assay to identify small molecule agonists of the RXR signaling pathway - cell viability counter screen (AID 1159529); further: series mostly up to about 77 µM; nearly all actives have a fitted effect of over 50% in size
In short: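 RXR-alpha-UAS-bla HEK 293T cells in medium with 2% charcoal-stripped FBS were pre-incubated 5 hr, then compound-treated 16 hr at 37 C. Viability was read by CellTiter-Glo luminescence in the same wells as the beta-lactamase assay, with tetraoctyl ammonium bromide as positive control.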

[3] = qHTS assay to identify small molecule antagonists of the retinoid acid receptor (RAR) signaling pathway - cell viability counter screen (AID 1159551); further: nearly all actives have a fitted effect of over 35% in size
In short: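 Retinol-stimulated (1 uM final) C3RL4 cells, compound 6 h, 37 C; readout CellTiter-Glo luminescence (ATP) after 30 min RT incubation.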

[4] = qHTS assay to identify small molecule antagonists of the retinoic acid receptor (RAR) signaling pathway (AID 1159552; further: nearly all actives have a fitted effect of over 50% in size)
In short: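 Retinol signaling pathway inhibitors screened in C3RL4 RARE-luciferase reporter cells seeded overnight at 37 C, then compounds added with 1 uM (final) retinol as pathway substrate. After 6 hr at 37 C, luciferase luminescence read after 30 min at room temperature.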

[5] = qHTS assay to identify small molecule agonists of the retinoic acid receptor (RAR) signaling pathway (AID 1159553); further: potency means the concentration at half of the fitted maximal effect
In short: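 Reporter readout comes from luciferase under RARE control in C3RL4 cells; compound exposure lasts 6 hr at 37 C in 5% CO2, and luminescence is recorded following a 30 min room-temperature incubation with reagent.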

[6] = qHTS assay to identify small molecule antagonists of the estrogen related receptor (ERR) signaling pathway from Tox21 library - cell viability counter screen (AID 1224834); further: nearly all actives have a fitted effect of over 30% in size
In short: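 After 17.5 h of compound exposure at 37 C, ERR cells are incubated with CellTiter-Fluor for 30 min and fluorescence intensity serves as the viability measure.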

[7] = qHTS assay to identify small molecule agonists of the constitutive androstane receptor (CAR) signaling pathway - cell viability counter screen (AID 1224836); further: series mostly up to about 92 µM; nearly all actives have a fitted effect of over 45% in size
In short: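 HepG2 cells stably carrying hCAR and a CYP2B6-2.2kb reporter; 15-concentration compounds plus PK11195 (final 0.75 uM), 23 hr at 37 C/5% CO2. Viability read by CellTiter-Fluor fluorescence.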

[8] = qHTS assay to identify small molecule antagonists of the constitutive androstane receptor (CAR) signaling pathway - cell viability counter screen (AID 1224837); further: series mostly up to about 92 µM; nearly all actives have a fitted effect of over 45% in size
In short: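 Counter screen run in HepG2-CYP2B6-hCAR cells: 4 hr settle, compound titration (15 concentrations) with 50 nM CITCO, 23 hr at 37 C/5% CO2, CellTiter-Fluor fluorescence.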

[9] = target: Nuclear receptor subfamily 1 group I member 3 (Homo sapiens) (UniProt Q14994); assay: qHTS assay to identify small molecule antagonists of the constitutive androstane receptor (CAR) signaling pathway (AID 1224838);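 further: HepG2 cells stably expressing hCAR with CYP2B6 luciferase reporter stimulated by CITCO; nearly all actives have a fitted effect of over 40% in size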
Nuclear receptor subfamily 1 group I member 3 (Homo sapiens), sequence (Q14994 whole entry, looked up): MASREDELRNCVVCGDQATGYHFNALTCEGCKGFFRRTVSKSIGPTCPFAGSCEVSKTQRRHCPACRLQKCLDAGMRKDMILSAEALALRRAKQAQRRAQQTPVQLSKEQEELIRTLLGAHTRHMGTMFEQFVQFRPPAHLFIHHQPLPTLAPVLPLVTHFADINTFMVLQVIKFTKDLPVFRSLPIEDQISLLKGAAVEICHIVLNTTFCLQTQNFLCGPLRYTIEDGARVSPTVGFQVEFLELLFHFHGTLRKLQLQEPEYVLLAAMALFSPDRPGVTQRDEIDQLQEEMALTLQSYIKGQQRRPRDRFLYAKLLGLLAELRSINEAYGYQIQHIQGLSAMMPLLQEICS
In short: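 Cell line: HepG2 double-stable for hCAR and CYP2B6-2.2kb reporter. Agonist: CITCO, 50 nM final. Compounds: 15 concentrations, 24 h, 37 C. Detection: ONE-Glo luminescence.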

[10] = qHTS assay to identify small molecule antagonists of the estrogen related receptor signaling pathway with the pleiotropic PPARgamma coactivator (PGC) from Tox21 10K library - cell viability counter screen (AID 1224840; active means well fitted cell-killing curve with a large enough effect in the repeat runs, not every such curve was filed as active; further: nearly all actives have a fitted effect of over 40% in size)
In short: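 Following seeding of 2,000 PGC/ERR cells/well and 6 hours' incubation, test compounds were delivered in DMSO. The plates then sat 17.5 hours at 37 C before a fluorogenic live-cell protease reagent (CellTiter-Fluor) was read after 30 min.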

[11] = qHTS assay to identify small molecule antagonists of the estrogen related receptor signaling pathway with the pleiotropic PPARgamma coactivator (PGC) from Tox21 10K library (AID 1224841; call rule not given here; further: series mostly up to about 92 µM; actives are mostly falling curves and most rising ones were filed inactive; nearly all actives have a fitted effect of over 50% in size)
In short: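 qHTS antagonist format: PGC/ERR cells, 2k/well, compound in DMSO by pin transfer after 6 h attachment, 18 h treatment at 37 C, One-Glo luminescence read at 30 min.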

[12] = target: Luciferin 4-monooxygenase (Photinus pyralis) (UniProt P08659); assay: qHTS assay to identify small molecule inhibitors of firefly luciferase (AID 1224835); further: nearly all actives have a fitted effect of over 25% in size; further: potency means the concentration at half of the fitted maximal effect
Luciferin 4-monooxygenase (Photinus pyralis), sequence (P08659 whole entry, looked up): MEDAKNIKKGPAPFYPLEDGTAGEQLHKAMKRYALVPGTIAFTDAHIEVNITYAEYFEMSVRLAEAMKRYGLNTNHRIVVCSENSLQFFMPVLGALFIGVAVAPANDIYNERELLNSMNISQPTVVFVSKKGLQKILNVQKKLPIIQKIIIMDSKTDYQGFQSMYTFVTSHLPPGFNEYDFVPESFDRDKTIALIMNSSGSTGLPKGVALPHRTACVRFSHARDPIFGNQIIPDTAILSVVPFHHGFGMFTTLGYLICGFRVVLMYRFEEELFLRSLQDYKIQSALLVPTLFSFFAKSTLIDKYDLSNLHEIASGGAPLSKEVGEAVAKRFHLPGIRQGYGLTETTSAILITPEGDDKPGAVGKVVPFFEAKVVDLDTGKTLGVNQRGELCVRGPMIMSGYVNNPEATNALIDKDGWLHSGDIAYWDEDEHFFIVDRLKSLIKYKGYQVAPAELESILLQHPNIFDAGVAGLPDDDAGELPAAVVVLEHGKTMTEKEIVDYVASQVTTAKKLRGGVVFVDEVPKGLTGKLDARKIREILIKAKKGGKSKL
In short: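 Quantitative HTS format; KM concentrations of both substrates. Purified P. pyralis FLuc activity quantified from luminescence images.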

[13] = qHTS assay to identify small molecule antagonists of the estrogen related receptor (ERR) signaling pathway - cell viability counter screen (AID 1224818); further: series mostly up to about 46 µM
In short: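 After a 6 h pre-incubation, ERR cells were dosed by pin tool with compounds, positive/negative controls or DMSO alone. Following 17.5 h at 37 C and 30 min with CellTiter-Fluor, fluorescence was recorded.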

[14] = qHTS assay to identify small molecule antagonists of the estrogen related receptor signaling pathway with the pleiotropic PPARgamma coactivator (PGC) cell viability counter screen (AID 1224822; further: series mostly up to about 46 µM)
In short: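 PGC/ERR cells were plated at 2,000 per well and allowed 6 h to settle before compound addition. Following 17.5 h at 37 C, CellTiter-Fluor reagent was added and fluorescence was read 30 min later.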

[15] = target: Nuclear receptor subfamily 1 group I member 3 (Homo sapiens) (UniProt Q14994); assay: qHTS assay to identify small molecule agonists of the constitutive androstane receptor (CAR) signaling pathway (AID 1224839); further: nearly all actives have a fitted effect of over 15% in size; further: potency means the concentration at half of the fitted maximal effect
In short: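 HepG2 cells stably co-transfected with hCAR and a CYP2B6-2.2kb luciferase reporter; compounds at 15 concentrations with 0.75 uM PK11195 present. After 24 hr at 37 C, luciferase read by ONE-Glo luminescence.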

[16] = qHTS assay to identify small molecule agonists of the estrogen related receptor signaling pathway with the pleiotropic PPARgamma coactivator (PGC) from Tox21 10K library (AID 1224842); further: nearly all actives have a fitted effect of over 15% in size
In short: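 PGC/ERR reporter cells (NTP line) were seeded 2,000 per well, rested 6 h at 37 C/5% CO2, then pin-dosed with compounds in DMSO for 18 h at 37 C; luciferase read by One-Glo luminescence after 30 min at room temperature.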

Row | SMILES | Potency [1] | Potency [2] | Potency [3] | Potency [4] | Potency [5] | Potency [6] | Potency [7] | Potency [8] | Potency [9] | Potency [10] | Potency [11] | Potency [12] | outcome [13] | outcome [14] | Potency [15] | Potency [16]
1 | CCOC(=O)c1ccc(NC(=O)CN2CCCCC2)cc1 | inactive | inactive | inactive | inactive | 21.1 µM (active) | inactive | inactive | inactive | inactive | inactive | inactive | – | – | – | – | –
2 | COc1ccc(C)cc1 | inactive | inactive | inactive | inactive | inactive | inactive | inactive | inactive | – | inactive | – | inactive | – | – | – | –
3 | Nc1nc2ccc(OC(F)(F)F)cc2s1 | inactive | inactive | inactive | inactive | – | – | inactive | inactive | inactive | inactive | – | 24.5 µM (active) | inactive | inactive | 11.9 µM (active) | –
4 | CCCCCCCCCCCCCCCCCC(=O)OCC(CC)CCCC (centres undefined) | inactive | inactive | inactive | inactive | inactive | inactive | inactive | – | – | inactive | – | inactive | – | – | inactive | –
5 | CCC(CO)(CO)[N+](=O)[O-] | inactive | inactive | inactive | inactive | inactive | inactive | inactive | – | inactive | inactive | inactive | – | – | – | inactive | inactive
6 | C=Cc1ccc(OC(C)=O)cc1 | inactive | inactive | inactive | inactive | inactive | inactive | inactive | – | inactive | inactive | inactive | inactive | – | – | inactive | inactive
7 | CC(C)OC(=O)c1ccccc1C(=O)OC(C)C | inactive | inactive | inactive | inactive | inactive | inactive | inactive | – | inactive | inactive | – | inactive | – | – | – | –
8 | FC(F)(F)C(F)(F)C(F)(F)C(F)(F)CCI | inactive | inactive | inactive | inactive | inactive | inactive | inactive | inactive | inactive | inactive | – | – | – | – | inactive | –
9 | O=C(O)c1ccc(O)cc1O | inactive | inactive | inactive | inactive | inactive | inactive | inactive | – | – | inactive | inactive | inactive | – | – | inactive | inactive
10 | COC(=O)CC(C(C)=O)C(=O)OC (centres undefined) | inactive | inactive | inactive | inactive | inactive | inactive | inactive | inactive | – | inactive | – | – | – | – | inactive | –
11 | CC(C)(C)NCC(O)COc1cccc2c1C[C@H](O)[C@H](O)C2 (some centres undefined) | inactive | inactive | inactive | inactive | inactive | inactive | inactive | inactive | – | inactive | – | inactive | – | – | – | –
12 | O=C(O)CCS | inactive | inactive | inactive | inactive | inactive | inactive | inactive | inactive | inactive | inactive | inactive | – | – | – | – | inactive
13 | C1CCCCC1 | inactive | inactive | inactive | inactive | inactive | inactive | inactive | – | – | inactive | inactive | inactive | – | – | inactive | inactive
14 | CC(=O)NNC(C)=O | inactive | inactive | inactive | inactive | inactive | inactive | inactive | inactive | – | inactive | inactive | inactive | – | – | – | inactive
15 | CC(C)(C)S | inactive | inactive | inactive | inactive | inactive | inactive | inactive | inactive | – | inactive | inactive | inactive | – | – | – | inactive
16 | CCN(CC)c1cccc(O)c1 | inactive | inactive | inactive | inactive | inactive | inactive | inactive | inactive | inactive | inactive | inactive | – | – | – | 55.6 µM (active) | inactive
17 | CC(C)(C(=O)c1cccnc1)c1cccnc1 | inactive | inactive | inactive | inactive | inactive | inactive | inactive | – | – | inactive | – | inactive | – | – | inactive | –
18 | COc1cc(NS(=O)(=O)c2ccc(N)cc2)nc(C)n1 | inactive | inactive | inactive | inactive | inactive | inactive | inactive | – | inactive | inactive | inactive | inactive | – | – | inactive | inactive
19 | O=C(NC(Cc1cc(=O)[nH]c2ccccc12)C(=O)O)c1ccc(Cl)cc1 (centres undefined) | inactive | inactive | inactive | inactive | inactive | – | inactive | inactive | inactive | inactive | – | – | – | – | inactive | –
20 | CCOc1ncc(F)c(=O)[nH]1 | inactive | inactive | inactive | inactive | inactive | inactive | inactive | inactive | – | inactive | – | inactive | – | – | – | –
21 | Cc1ccc(S(=O)(=O)NC(=O)NC2CCCCC2)cc1 | inactive | inactive | inactive | inactive | inactive | inactive | inactive | – | – | inactive | – | inactive | – | – | – | –
22 | C=CC(=O)O | inactive | inactive | inactive | inactive | inactive | inactive | inactive | inactive | inactive | inactive | – | – | – | – | – | –
